L3MBTL1 inh: inhibitors of human L3MBTL1 | Q9Y468 | AlphaScreen L3MBTL1–H3K9me1 peptide binding | Potency, µM (highest dose often 57.1 µM), without a hit: at the highest dose activity, negative = inhibition, usual class: inhibitors | 230,000 compounds, 0.66% hits; also: % is scaled to controls: 0 for no effect and ±100 for the full control effect; nearly all actives have a fitted effect of over 60% in size
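Read-out is AlphaScreen signal from streptavidin donor and nickel chelate acceptor beads (10 ug/mL final each) bridging L3MBTL1 (50 nM) and biotinylated K9-monomethylated H3(1-15) peptide (75 nM), after 30 min compound exposure at room temperature.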
JMJD2A Tudor inh: blocks the human JMJD2A Tudor domain; AlphaScreen JMJD2A-Tudor / H3K4me3 peptide binding; 390,000 compounds, 4.4% hits; Potency, µM (series often up to 114 µM), without a hit: top-dose activity change, negative = inhibition, actives largely listed as inhibitors; also: % is scaled to controls: 0 for no effect and ±100 for the full control effect; nearly all actives have a fitted effect of over 50% in size
Sfp inh: blocks B. subtilis Sfp PPTase activity; 310,000 compounds, 3.5% hits; Potency, µM, for the others: largest response in the series, negative = inhibition, actives largely listed as inhibitors; Biochemical Sfp PPTase activity, qHTS;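 also: the enzyme is Sfp with the accession as filed and its product quenches rhodamine fluorescence; 0% = enzyme reaction without inhibitor and -100% = no enzyme wells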
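After 15 min at room temperature with compound, 15 nM Sfp received 5 uM rhodamine-CoA plus 12.5 uM BHQ-2-ybbR (50 mM Hepes pH 7.6, 10 mM MgCl2). Rate came from the fluorescence difference over 30 min, ex 525/em 598 nm.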
BAZ2B inh: BAZ2B (human) inhibition; Q9UIF8; AlphaScreen BAZ2B-H3K14Ac peptide displacement; Potency, µM (titrated, usually from 114 µM), for the others: at the top dose activity change, negative = inhibition, most hits filed as inhibitors; 360,000 compounds, 4.4% hits; also: % is scaled to controls: 0 for no effect and ±100 for the full control effect; nearly all actives have a fitted effect of over 60% in size
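Multi-concentration screen (max 110 uM) measuring displacement of acetylated histone H3 peptide from BAZ2B by AlphaScreen, using 50 nM protein, 50 nM peptide and 10 ug/mL streptavidin donor plus Ni-chelate acceptor beads.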
HP1b chromo inh: HP1-beta chromodomain-methylated histone interaction inhibition | P83916 | AlphaScreen HP1-beta / biotin-H3K9me3 peptide binding | 390,000 compounds, 0.56% hits | Potency, µM (top dose mostly 114 µM), without a hit: top-dose activity change, negative = inhibition, actives largely listed as inhibitors; also: nearly all actives have a fitted effect of over 70% in size
Target sequence (P83916 whole entry, looked up): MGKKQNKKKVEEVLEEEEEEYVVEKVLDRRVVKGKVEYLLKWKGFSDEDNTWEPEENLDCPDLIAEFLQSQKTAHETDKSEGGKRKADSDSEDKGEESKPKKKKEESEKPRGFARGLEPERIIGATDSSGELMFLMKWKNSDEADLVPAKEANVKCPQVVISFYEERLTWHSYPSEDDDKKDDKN
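Compound inhibition of the preformed complex between 50 nM HP1-beta and 50 nM biotinylated H3K9me3 peptide was read by AlphaScreen. Buffer was PBS pH 7.4 with 0.01% Tween-20. Incubations ran 30 min at room temperature, with 10 ug/mL donor/acceptor beads.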
G9a inh: blocks human histone lysine methyltransferase G9a; Q96KQ7; G9a H3K9 monomethylation, AlphaScreen, 2 h; Potency, µM (titrated, usually from 102 µM), without a hit: at the top dose activity, negative = inhibition, most hits filed as inhibitors; 350,000 compounds, 8.8% hits; also: % is scaled to controls: 0 for no effect and ±100 for the full control effect; nearly all actives have a fitted effect of over 75% in size
Target sequence (Q96KQ7 913-1193 limits assumed): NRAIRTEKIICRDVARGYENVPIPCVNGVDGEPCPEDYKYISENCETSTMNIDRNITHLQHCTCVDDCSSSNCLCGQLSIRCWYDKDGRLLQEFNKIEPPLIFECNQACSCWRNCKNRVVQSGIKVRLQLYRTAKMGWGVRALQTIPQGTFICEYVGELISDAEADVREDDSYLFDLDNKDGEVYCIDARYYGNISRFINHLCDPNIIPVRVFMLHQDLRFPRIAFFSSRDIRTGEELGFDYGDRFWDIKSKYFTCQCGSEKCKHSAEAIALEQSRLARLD
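AlphaScreen read-out: biotin-H3K9 peptide (500 nM) methylation by 20 nM enzyme with 20 uM SAM, 2 h at room temperature after 15 min compound preincubation; anti-monomethyl H3K9 antibody plus donor/acceptor beads, 10 min dark.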
Starred values were filed as active, the others as inactive; ? = inconclusive; · = no result shown; ! = not confirmed by another sample; [ ] = dose if it differs, or a comment. In the library only some 12% were active in any assay of this set; here they are far more common. Calls follow the shape of the dose curve; as a rule, active = well fitted curve in the direction sought with a large enough effect; inconclusive = small, poorly fitted or top-dose-only effect, or another doubt; inactive = no such curve, though single readings can be large; an effect the other way counts as inactive or inconclusive. Potency is read from the fitted curve at half-maximal effect.

SMILES	L3MBTL1 inh	JMJD2A Tudor inh	Sfp inh	BAZ2B inh	HP1b chromo inh	G9a inh
Cc1nc(Nc2ccccc2)c2nc(-c3ccccc3)n(CCCN3CCCCC3C)c2n1 (stereo unspecified)	·	·	13%	·	·	·
Cn1c(=O)n(C)c2cc(/C=N/NC(N)=S)ccc21	0%	-10%[57.1 µM]	32µM*	-37%	-9%	20µM*
c1ccc(CCc2nn3c(-c4ccncc4)nnc3s2)cc1	-9%	-10%	?	5%	-22%	?
O=C(CN1CC(=O)Oc2ccccc21)OCC(=O)c1ccc(F)cc1	18µM*	10µM*	50µM*	8.9µM*	39%	?
O=C(O)c1cccc2c(/C=N/Nc3ccccn3)c[nH]c12	·	-7%	50µM*	-14%	34%	·
CNC(=O)[C@H](Cc1c[nH]c2ccccc12)NC(=O)[C@@H](CC(=O)NO)CC(C)C	·	·	10%	·	·	-1%[12.7 µM]
Cc1nc(-n2[nH]c3c(c2=O)CCCC3)[nH]c(=O)c1Cc1ccccc1	?	?	0%	?	-5%	52%[59 µM]
Cc1nc(SCC(=O)NC(C)c2ccccc2)c2oc3ccccc3c2n1 (stereo unspecified)	·	-35%	?	0%	25%	-5%[59 µM]
Nc1ccc2c(c1)OC1(CCCCC1)O2	·	56µM*	-6%	?	?	-17%[59 µM]
Cc1ccc(C)c(OCC(O)CN2CCN(CCN3C(=O)c4cccc5cccc(c45)C3=O)CC2)c1 (stereo unspecified)	-9%	?	-28%	50µM*	-38%	?
Cc1occc1-c1nnc(SCC(=O)c2ccc(Cl)cc2)n1C	·	71µM*	-21%	?	-20%	-40%[12.7 µM]
CCc1ccc(-c2cc(C)no2)cc1S(=O)(=O)N1CCN(c2cc(C)ccc2C)CC1	·	-6%	?	-13%	27%	·
CN(C)c1ccc(C(=S)N2CCCCC2)cc1	-13%	-35%	12%	-39%	-21%	?
CC1(C)CC(=O)C(C(C2=C(O)CC(C)(C)CC2=O)c2ccc([N+](=O)[O-])cc2)C(=O)C1 (stereo unspecified)	-7%	-10%	18µM*	-16%	46%	32µM*
CCC1(C)Cc2ccccc2/C(=C/C(=O)N2CCCCC2)N1 (stereo unspecified)	-5%	?	14%	?	0%	40µM*
CCn1c(CCn2c3ccccc3c3ccccc32)n[nH]c1=S	-4%	-21%	?	?	47%	22µM*
COc1ccc(C(=O)/C=C/c2ccc(N3CCCCC3)c([N+](=O)[O-])c2)cc1	?	11µM*	15%	4µM*	25µM*	10µM*
COc1cc2c(cc1OC)C(COc1ccc(C(C)C)cc1)N(C(=O)c1ccc(S(=O)(=O)N3CCCC3)cc1)CC2 (stereo unspecified)	·	-25%	·	-19%	10%	-34%[59 µM]
COc1ccc(CN2CC(=O)N(c3cc(Cl)ccc3C)C2=S)cc1OC	·	-31%	-8%	4%	7%	71µM*
CN(C)CCCN(C(=O)c1ccc2c(c1)CCCC2)c1nc2c(F)cccc2s1	?	45µM*	40µM*	?	?	?
N#Cc1ccccc1OCC(=O)N1CCN(C(=O)c2ccco2)CC1	·	-31%	14%	-4%[57.1 µM]	19%	12%
Cn1c(N)c(C(=O)CSc2nc(C3CC3)n(-c3ccccc3)n2)c(=O)[nH]c1=O	3%	-15%	·	6%	24%	-6%[12.7 µM]
Nc1ccc(Cn2ccc3c4c(N)nc(N)nc4ccc32)cc1	·	45µM*	·	·	79µM*	·
Cn1cc(CCNC(=O)CC2C(=O)NCCN2Cc2cccc(Oc3ccccc3)c2)cn1 (stereo unspecified)	-6%	?	0%	-33%	27%	35µM*
COc1ccccc1N1CCN(CC(=O)N2N=CCC2c2ccccc2)CC1 (stereo unspecified)	?	-12%	10%	2%	19%	12%[59 µM]
O=C(NCCn1cc(SCc2ccccc2Cl)c2ccccc21)c1cccs1	·	-15%	·	-19%	25%	12%[59 µM]
C[n+]1ccccc1/C=C/c1ccc2ncccc2c1	-9%	-18%	3%	?	12%	·

Assay outcomes (PubChem)
